Bioassay records (PubChem)
TbPYK inhibitor – inhibitors of Trypanosoma brucei pyruvate kinase; Q57TT1; TbPYK enzyme, Kinase-Glo Plus ATP luminescence, 45 min; Potency, µM (top dose mostly 76.8 µM), most hits filed as inhibitors; 410,000 compounds, 0.12% hits; AID 624173; also: nearly all actives have a fitted effect of over 50% in size
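TbPYK + substrate in 50 mM TEA pH 7.2, 100 mM KCl, 10 mM MgCl2, 0.05% BSA, 0.01% Tween-20; cpd pinned; ADP 130 uM final; 45 min RT; Kinase-Glo Plus 10 min; luminescence endpoint.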
Shiga inhibitor – Shiga toxin inhibition; Vero cells, Shiga toxin protein synthesis inhibition reporter; inhibition, % at 38.7 µM; 290,000 compounds, 9.2% hits; AID 2315; in the data active = inhibition mostly above about 28%, no sharp cut-off; inactive = mostly below about 43%
LmPK inhibitor – inhibitors of Leishmania mexicana pyruvate kinase. Q27686. purified LmPK, Kinase-Glo ATP luminescence, 1 h. Potency, µM (series often up to 57.5 µM), most hits filed as inhibitors. 290,000 compounds, 0.37% hits. AID 1721
Target sequence (Q27686 whole entry, looked up): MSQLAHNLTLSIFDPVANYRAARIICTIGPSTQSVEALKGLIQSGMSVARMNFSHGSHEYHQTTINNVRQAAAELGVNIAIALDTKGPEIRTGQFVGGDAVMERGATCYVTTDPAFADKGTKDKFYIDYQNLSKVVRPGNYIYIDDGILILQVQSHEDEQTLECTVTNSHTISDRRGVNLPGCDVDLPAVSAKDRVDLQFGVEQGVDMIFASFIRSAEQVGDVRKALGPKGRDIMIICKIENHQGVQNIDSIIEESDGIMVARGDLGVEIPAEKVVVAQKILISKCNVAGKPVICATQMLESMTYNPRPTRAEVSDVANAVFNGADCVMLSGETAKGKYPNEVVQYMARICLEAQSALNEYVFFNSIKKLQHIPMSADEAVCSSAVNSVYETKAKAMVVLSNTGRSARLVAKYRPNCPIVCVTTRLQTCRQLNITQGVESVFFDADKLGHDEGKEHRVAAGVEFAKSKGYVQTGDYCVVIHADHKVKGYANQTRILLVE
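Screened at intermediate enzyme activity to detect both inhibitors and activators: LmPK at 0.1 nM, with a 0.5 nM enzyme column as activation reference. PEP 0.5 mM, ADP 0.1 mM; ATP detected by luminescence after 1 h.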
CHX counter-1 – counter-screen for Shiga toxin inhibitors: cycloheximide protein synthesis inhibition; 300,000 compounds, 12% hits; max response, %; AID 2314; cell reporter, cycloheximide protein synthesis inhibition counterscreen; in the data active = max response mostly above about 13%, no sharp cut-off; inactive = mostly below about 14%; also: read at 38.3 µM for the half of the compounds with a filed dose
RE007 growth inh – less growth of the S. pombe RE007 Vpr strain; S. pombe RE007 Vpr strain, BacTiter-Glo ATP luminescence, 24 h; Potency, µM (series often up to 92.2 µM), hits mostly inhibitors; 360,000 compounds, 0.21% hits; active = well fitted falling curve with a large enough effect; inconclusive = small, poorly fitted or top-dose-only effect; inactive = no such curve, though single readings can be large or run the other way; also: nearly all actives have a fitted effect of over 50% in size
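Fission yeast RE007 carrying one integrated HIV-1 vpr copy, seeded at OD 0.01 in PMG+AL medium with 23 nL pinned compound. Grown 24 h at 30 degrees; viability read by BacTiter-Glo luminescence after 5 min.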
Giardia FBPA inh – blocks Giardia fructose-bisphosphate aldolase activity. purified Giardia FBPA. AID 2451. 290,000 compounds, 0.71% hits. Potency, µM (highest dose often 59.6 µM), actives largely listed as inhibitors; also: nearly all actives have a fitted effect of over 55% in size
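Giardia FBPA (40 nM reagent) was preincubated 10 min at RT with compound (up to 57.5 uM final), then substrate plus GAPDH/TPI/NAD/arsenate coupling system with diaphorase/resazurin was added; resorufin fluorescence (525/598 nm) was read after 20 min.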
CHX counter-2 – affects protein synthesis reporter in cycloheximide counter-screen | AID 2318 | Cycloheximide counterscreen, protein synthesis reporter, Shiga toxin assay | 510 compounds, 3% hits | shares compounds with Shiga inhibitor | Potency, µM (titrated, usually from 38.3 µM), usual class: activators; calls by dose curve
A number is an active result; . = inactive; ? = inconclusive; / = not tested or not shown; + = active, no number; ! = not confirmed by another sample; [ ] = dose if it differs, or a comment. This excerpt belongs to a sample that is enriched for hits. Unless noted, calls follow the shape of the dose curve; as a rule, active = well fitted curve in the direction sought with a large enough effect; inconclusive = small, poorly fitted or top-dose-only effect, or another doubt; inactive = no such curve, though single readings can be large; an effect the other way counts as inactive or inconclusive.

SMILES	TbPYK inhibitor	Shiga inhibitor	LmPK inhibitor	CHX counter-1	RE007 growth inh	Giardia FBPA inh	CHX counter-2
COc1ccc(CC(=O)N/N=C(\C)CC(=O)Nc2ccc(N(C)C)cc2)cc1	.	.	.	.	.	.	/
O=C1c2ccccc2C(=O)c2c1ccc1c(=O)n(C3CCCCC3)[nH]c21	.	26.6	.	.	?	?	.
Cc1ccccc1-c1nnc(SCC#N)o1	.	33.2	.	.	.	.	.
C[C@@H](NC(=O)[C@@H]1CCCN1C(=O)[C@@H]1CCCN1C(=O)c1ccc(Cl)cc1)c1ccccc1	.	/	/	/	.	/	/
CCOc1ccc(N(CC(=O)Nc2ccccc2OC)S(C)(=O)=O)cc1	.	.	.	.	.	.	/
O=C(NCCN1CCOCC1)C(=O)NCC1OCCN1S(=O)(=O)c1ccccc1 (stereo unspecified)	.	11.6	.	.	.	/	.
C=CCc1cc(C)ccc1OCC(O)CN1CCN(c2ccccc2)CC1 (stereo unspecified)	.	32.6	.	.	.	?	.
Cc1cc(NC(=O)c2cc(F)c(F)cc2Cl)no1	.	34.5	.	.	.	.	.
CC(=O)Nc1cccc(-c2nc3ccccc3[nH]2)c1	.	.	.	.	.	.	/
COc1ccc(NC(=O)c2ccccc2NC(=O)CSc2ccc(C)cc2)cc1	.	.	.	.	.	.	/
CC1Cc2ccccc2N1Cc1cc(=O)n2ccsc2n1 (stereo unspecified)	.	25.2	.	.	.	?	.
CCC1CC=CC2C1C(=O)N(Cc1ccccc1)C2c1cccc([N+](=O)[O-])c1 (stereo unspecified)	/	.	/	.	/	.	/
O=C(/C=C/c1cn(CC(O)CN2CCCCC2)c2ccccc12)c1cccs1 (stereo unspecified)	.	31.8	.	.	.	.	.
Cc1ccc(C2(c3ccc(C)cc3)NC(=O)N(CC(N)=O)C2=O)cc1	.	.	.	.	.	/	/
CCC(=O)Nc1ccc(Br)cn1	.	.	.	.	.	.	/
CCCCC[C@H]1CN(Cc2ccc(OC)cc2)C(=O)[C@@H]1CC(=O)NCc1ccccc1	.	.	.	.	.	.	/
O=C(COc1ccc(Br)cc1CNCCc1ccccc1)NCc1ccccc1	.	40.0	.	.	.	.	.
O=C(CSc1nnc2ccccn12)NNC(=O)c1ccc(Br)cc1	.	.	.	.	.	.	/
Cc1cc(=O)[nH]c(COc2ccccc2)n1	.	.	.	.	.	.	/
O=c1c(-c2cc(-c3ccccc3)nc3c2COc2ccc(Cl)cc2-3)coc2ccc(F)cc12	.	/	/	/	/	/	/
O=c1c(N2CCc3ccccc3C2)csc2ccccc12	.	/	/	/	/	/	/
CC(=O)c1ccc(NC(=O)C(C)Sc2nnc(C3CCCCC3)o2)cc1 (stereo unspecified)	/	46.9	.	.	/	.	.
NC(=O)[C@@H]1CCCN1C(=O)c1ccc2nc(Cc3cccc(Cl)c3)oc2c1	.	23.5	.	.	.	/	.
COC(=O)c1ccc2cc(OC)c(OC)cc2c1	.	/	/	/	.	/	/
COCCOC(=O)C1=C(C)NC(C)=C(C(=O)OC/C=C/c2ccccc2)C1c1cccc([N+](=O)[O-])c1 (stereo unspecified)	.	.	/	.	/	.	/
SMILES	TbPYK inhibitor	Shiga inhibitor	LmPK inhibitor	CHX counter-1	RE007 growth inh	Giardia FBPA inh	CHX counter-2
CON(C)S(=O)(=O)c1cccc(C(=O)NC2CCSc3ccccc32)c1 (stereo unspecified)	.	76.9	.	.	.	.	.
COc1ccccc1NC(=O)c1ccc(NC(=O)c2ccco2)cc1	.	43.3	.	.	.	.	.
Cc1sc(NC(=O)CCCC(=O)O)c(C(N)=O)c1-c1ccccc1	.	74.5	.	.	.	.	?
O=C(NNC(=S)Nc1ccc(C(=O)O)c(O)c1)c1ccncc1	.	/	/	/	.	/	/
O=C(O)C/C(=C\c1cc(Br)cs1)c1nc2ccccc2o1	.	39.7	.	.	.	.	.
Cc1nnc(N2C(=O)C(=O)/C(=C(/O)c3ccc4c(c3)OCCO4)C2c2ccc([N+](=O)[O-])cc2)s1 (stereo unspecified)	/	43.6	.	.	/	/	.
COc1ccccc1N(CCC#N)C(=O)CSc1nc(-c2ccccc2)cn1N	.	74.5	.	.	.	.	.
COc1ccc(C)cc1NC(=O)c1ccc(S(=O)(=O)N2CCCCC2)cc1	.	25.2	.	.	.	.	.
COc1ccc(NC(=O)CN2C(=O)NC(C)(C3CC3)C2=O)cc1S(=O)(=O)N1CCCCC1 (stereo unspecified)	.	/	/	/	.	/	/
CO/N=C(/C(=O)N[C@@H]1C(=O)N2C(C(=O)[O-])=C(C[n+]3ccn4ncccc43)CS[C@H]12)c1nsc(N)n1	.	/	/	/	/	/	/
O=C(O)C1CCCC2CN3CCc4c([nH]c5ccccc45)C3C(O)C21 (stereo unspecified)	.	.	.	.	.	?	/
COc1ccccc1CNC(=O)C(CC(C)C)N1Cc2ccccc2C1=O (stereo unspecified)	.	/	/	/	/	/	/
CC(C)c1ccccc1NC(=O)c1ccco1	.	57.9	.	.	.	.	?
O=C(c1ccco1)N1CCN(c2nc(C3CC3)nc3c2nnn3Cc2ccccc2Cl)CC1	.	+	.	.	.	.	.
O=C(COC(=O)/C=C/c1ccccc1Cl)Nc1cccnc1Cl	.	/	/	/	.	/	/
Cc1nnc(N2C(=O)c3oc4ccccc4c(=O)c3C2c2ccc(Cl)cc2)s1 (stereo unspecified)	.	/	/	/	/	/	/
COc1ccccc1NC(=O)Cn1cc(C(=O)c2ccco2)c2ccccc21	.	60.3	.	.	.	.	.
C=C(C)C(=O)/C=C/c1ccc(Br)cc1	/	/	/	/	/	.	/
CCc1ccccc1NC(=O)Cn1nc(C)c2nn(-c3ccc(Cl)cc3)c(C)c2c1=O	.	/	/	/	/	/	/
CC(C)CNC(=O)c1noc2c1CCCC2	.	50.7	.	.	?	.	.
O=C(Cc1cccs1)Nc1ccc(-c2nnc(-c3ccco3)o2)cc1	.	48.8	.	.	.	.	?
CC[N+](CC)(CCO)CCCN1C(=O)C2CC=C(Cl)CC2C1=O (stereo unspecified)	.	142.6	.	.	.	.[12.9 µM]	.
CC(C)NC(=O)c1ccc2c(c1)nc1n2CCCCC1	.	/	/	/	/	/	/
COC(=O)c1ccc(CSCc2ccc(C(=O)OC)o2)o1	.	38.1	.	.	.	.	.
COc1cc(O)c2c(c1)oc(=O)c1c3cc(O)c(O)cc3oc21	/	32.7	/	21.1!	/	?	.
Cc1ccc(N=c2c([N+](=O)[O-])nn(-c3ccc(Cl)cc3)n2O)cc1C	.	.	.	.	.	.	/
